Assay outcomes: PubChem BioAssay, National Center for Advancing Translational Sciences (NCATS)
Shown are actives, neighbours in structure and some others; about 10% of the full set was active somewhere.
PLK1 PBD inh: PLK1 (human) polo-box domain binding inhibition. P53350. Plk1 PBD binding of FITC phosphopeptide, fluorescence polarization. Potency, µM, actives largely listed as inhibitors. 2.8% of 360,000 active. AID 720504; further: series mostly up to about 57 µM; nearly all actives have a fitted effect of over 65% in size
Sfp inh: inhibitors of Bacillus subtilis Sfp phosphopantetheinyl transferase | Q9F4F7 | Biochemical Sfp PPTase activity, qHTS | 3.5% of 310,000 active | Potency, µM, hits mostly inhibitors;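 further: the enzyme is Sfp with the accession as filed and its product quenches rhodamine fluorescence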
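With Hepes-Na pH 7.6 buffer containing 10 mM MgCl2, Sfp (15 nM) modified BHQ-2-YbbR (12.5 uM) using rhodamine-CoA (5 uM). Two reads 30 minutes apart at 525/598 nm yielded each well's rate.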
VDR inh: vitamin D3 receptor (human) inhibition; Potency, µM, most hits filed as inhibitors; 0.93% of 400,000 active; VDR-SRC2-3 peptide fluorescence polarization, 2 h; P11473
Target sequence (P11473 whole entry, looked up): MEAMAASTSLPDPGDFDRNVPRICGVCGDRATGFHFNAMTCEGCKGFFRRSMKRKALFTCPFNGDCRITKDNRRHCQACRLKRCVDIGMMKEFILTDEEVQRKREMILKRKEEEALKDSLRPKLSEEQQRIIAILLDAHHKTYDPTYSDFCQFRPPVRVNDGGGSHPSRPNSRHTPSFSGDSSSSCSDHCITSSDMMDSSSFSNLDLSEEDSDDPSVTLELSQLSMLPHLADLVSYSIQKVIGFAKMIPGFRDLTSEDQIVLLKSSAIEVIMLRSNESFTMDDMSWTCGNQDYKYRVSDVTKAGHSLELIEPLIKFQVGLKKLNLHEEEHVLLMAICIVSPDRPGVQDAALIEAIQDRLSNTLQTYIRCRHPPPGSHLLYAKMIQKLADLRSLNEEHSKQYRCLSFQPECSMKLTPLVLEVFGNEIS
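FP read-out; VDR + SRC2-3 coactivator peptide; 23 nl compound by pintool; 2 h RT incubation; reagents held at 4 deg C, protected from light.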
Mm-Cpn inhibitor: inhibitors of Methanococcus maripaludis chaperonin TRiC (MmCpn) | purified Mm-Cpn ATPase, ADP Transcreener TR-FRET | Potency, µM (series often up to 76.9 µM), usual class: inhibitors | 0.031% of 330,000 active | AID 504842; further: nearly all actives have a fitted effect of over 80% in size
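Inhibition of chaperonin ATP hydrolysis is measured as reduced ADP production, detected by competitive TR-FRET in which signal falls with ADP. Final enzyme 25 nM and ATP 10 uM, reacted 30 min at 37°C.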
G9a block: inhibitors of human histone lysine methyltransferase G9a. G9a H3K9 monomethylation, AlphaScreen, 2 h. AID 504332. 8.8% of 350,000 active. Q96KQ7. Potency, µM (doses to about 102 µM), actives largely listed as inhibitors; further: nearly all actives have a fitted effect of over 75% in size
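Methyltransferase reactions run at room temperature for 2 h (20 nM enzyme, 500 nM biotin-H3K9 peptide, 20 uM SAM) after a 15 min compound preincubation; product detected by AlphaScreen beads and anti-H3K9me1 antibody.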
CCT chaperon mod: changes cytosolic chaperonin activity | activity change, % (test concentration not listed), hits read low | purified chaperonin ATPase assay, HTRF ADP detection, 30 min | 0.3% of 360,000 active; in the data active means activity change below about -30%
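TRiC (40 or 20 nM final, by batch activity) in 30 mM Tris pH 7.4, 100 mM KCl, 5 mM MgCl2, 1 mM DTT was treated with compound at 76 uM single dose, then 10 uM ATP, 30 min at 37 °C. ADP was read by HTRF Transcreener.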
Of the large screens only hits and unclear results are named; the others gave an inactive call. Unless noted, the call rests on the fitted dose curve; in most records, active means well fitted curve in the direction sought with a large enough effect; inconclusive means small, poorly fitted or top-dose-only effect, or another doubt; inactive means no such curve, though single readings can be large; an effect the other way counts as inactive or inconclusive.

CS(=O)(=O)c1nc(-c2ccco2)cc(C(F)(F)F)n1	G9a block 32µM (no result: PLK1 PBD inh, VDR inh, CCT chaperon mod)
CC(C)OCCCNc1ncc2c(n1)CC(c1ccc(N(C)C)cc1)CC2=O (stereo unspecified)	G9a block 35µM
O=[N+]([O-])c1cccc(N/N=C/c2ccc(N3CCOCC3)cc2)c1	G9a block 40µM
CCOc1ccc(Br)cc1CNCCSc1nnnn1-c1ccccc1	none (no result: PLK1 PBD inh, Sfp inh, Mm-Cpn inhibitor, CCT chaperon mod)
CCOC(=O)c1c(C)oc2ncnc(Nc3cc(Cl)ccc3OC)c12	none (no result: PLK1 PBD inh, Sfp inh, Mm-Cpn inhibitor, CCT chaperon mod)
CN1CCN(c2nc(-c3ccoc3)nc3ccccc23)CC1	none (no result: PLK1 PBD inh, Mm-Cpn inhibitor, CCT chaperon mod)
Cc1cccc(Nc2cc(C)c3c(O)cccc3n2)c1C	Sfp inh inconclusive, G9a block 50.1µM
Clc1ccc(-c2nnc(-c3ccc(Br)cc3)c(N3CCSCC3)n2)cc1	none
CCOc1ccc(CNC(=O)Cn2nc(C)n3cccc3c2=O)cc1	none (no result: PLK1 PBD inh, Sfp inh, Mm-Cpn inhibitor, CCT chaperon mod)
O=S(=O)(Cc1nnnn1-c1ccccc1)c1ccc(Cl)cc1	none
COc1cc2c(cc1OC)C(COc1ccccc1OC)N(C(=O)c1ccccc1OC)CC2 (stereo unspecified)	none (no result: PLK1 PBD inh, Sfp inh, Mm-Cpn inhibitor, CCT chaperon mod)
NC(=O)c1c(NC(=O)c2ccc([N+](=O)[O-])o2)sc2c1CCCC2	none
CNC(=O)Cn1cc(S(=O)(=O)Cc2ccccc2F)c2ccccc21	none (no result: PLK1 PBD inh, Sfp inh, Mm-Cpn inhibitor, CCT chaperon mod)
O=[N+]([O-])c1ccc(N/N=C/c2ccccc2O)cc1	none
Cc1ccc(S(=O)(=O)Nc2c(C(=O)O)[nH]c3ccccc23)cc1C	PLK1 PBD inh inconclusive, G9a block 15.8µM
c1cncc(CSc2nnc(-c3cccnc3)n2Cc2ccco2)c1	none (no result: PLK1 PBD inh, VDR inh, CCT chaperon mod)
Cc1ccc(C(C#N)c2ccc3c(C(F)(F)F)cc(C(F)(F)F)nc3n2)cc1 (stereo unspecified)	G9a block 11µM, CCT chaperon mod -45
CC1Cc2cc(S(=O)(=O)CCC(=O)Nc3ccc(F)cc3Cl)ccc2N1C(=O)C1CC1 (stereo unspecified)	none (no result: PLK1 PBD inh, Sfp inh, Mm-Cpn inhibitor, CCT chaperon mod)
Cn1cc(Br)c(NC(=O)/C=C/C(=O)O)n1	Sfp inh 8.9µM, G9a block 0.71µM
NC(=O)CSc1nc2cc3c(cc2c(=O)n1CCCCCC(=O)NCc1ccc2c(c1)OCO2)OCO3	none (no result: PLK1 PBD inh, Sfp inh, Mm-Cpn inhibitor, CCT chaperon mod)
COc1cc(OC)cc(C(=O)NC(=S)Nc2ccc(Cl)c(C(=O)O)c2)c1	G9a block 45µM
S=c1[nH]nc(-c2ccncc2)n1/N=C/C=C/c1ccco1	PLK1 PBD inh inconclusive, Sfp inh 45µM
O=c1[nH]c(/C=C/c2cccc3ccccc23)nc2ccccc12	none
O=C(CN1CCCc2ccccc21)NC(=O)NCc1ccccc1	none
Cc1ccc(NC(=O)CCc2nc3cccnc3n2-c2ccccc2)cc1	none (no result: PLK1 PBD inh, Sfp inh, Mm-Cpn inhibitor, CCT chaperon mod)
COc1ccc(OC(C)C(=O)Nc2ccc(F)cc2F)cc1 (stereo unspecified)	PLK1 PBD inh 21µM
CC(=O)C1=C(OC(=O)C(C)C)c2ccccc2S(=O)(=O)N1Cc1ccccc1	none (no result: PLK1 PBD inh, Sfp inh, Mm-Cpn inhibitor, CCT chaperon mod)
Cc1cc(S(=O)(=O)NCc2ccco2)c(C)cc1Cl	G9a block 45µM
CCSc1ccccc1C(=O)NCCCn1ccnc1	Sfp inh inconclusive, G9a block 20µM
COc1ccc(N2CCN(S(=O)(=O)c3cccc4nsnc34)CC2)cc1	none
CN1CCN(C(=S)c2cn(CCOc3ccccc3F)c3ccccc23)CC1	PLK1 PBD inh inconclusive, G9a block 35µM
Cc1ccn2c(-c3csc(NCc4ccccc4)n3)c(C)nc2c1	Sfp inh inconclusive, G9a block 5µM
CCCCC(=O)Nc1sc2c(c1C#N)CC(C)(C)OC2	PLK1 PBD inh 26.7µM, VDR inh 79.4µM
O=C(O)C(=O)/C(=C\c1ccc([N+](=O)[O-])cc1)c1ccc2ccccc2n1	Sfp inh 45µM, G9a block 35µM
COc1ccc(CNC(=O)C2CCCN(Cc3nc(-c4cccc(C)c4)oc3C)C2)cc1 (stereo unspecified)	Sfp inh 56µM
